About 1,700 (3.3%) of roughly 52,000 compounds were called active. This is one part of a sample in which actives are shown more often than they occur. Cut-off read from the data, not from the text of the source: active = survival mostly below about 52% (no sharp cut-off); inactive = mostly above about 56%.
Tested on: Wild type
Test: growth inhibition of S. aureus wild type versus tarO mutant, primary screen, teichoic acid synthesis inhibitors, RN4220, OD600 (AID 463173)
Conditions: S. aureus RN4220 wild type/DeltatarO growth, OD600, 18 h, stronger effect = lower value, screened at 18.75 µg/mL (by protocol)

Structure (SMILES) | survival
CCCCCn1c(CCCNC(=O)c2ccccc2OC)nc2ccccc21 | 68% (inactive)
Oc1ccccc1C(C#Cc1ccccc1)N1CCOCC1 (stereo not given) | 110% (inactive)
O=C(Cn1nnc(-c2ccccc2)n1)N1CCCCC1 | 109% (inactive)
CCOC(=O)c1cnc2c(OC)cccc2c1N1CCN(c2ccccc2F)CC1 | -14% (active)
COc1ccc(CCNc2nc(-c3ccccc3OC)cc(C(F)(F)F)n2)cc1OC | -8% (active)
CCn1c(C(=O)Nc2ccccc2C(=O)OC)cc2sc(Cl)cc21 | 43% (inactive)
COc1ccc(/C=C/C(=O)Nc2ccc(Cl)c(Cl)c2)cc1OC | 5% (active)
Cc1cc(C)n(-c2nc3ccccc3nc2Nc2ccc(Cl)c(C(=O)OC(C)C)c2)n1 | 84% (inactive)
COc1cc(C(=O)Nc2nonc2-c2ccc(Cl)cc2)cc(OC)c1OC | 94% (inactive)
CCC(=O)N1c2ccccc2CC1C(=O)NCCCN1CCN(c2ccc(OC)cc2)CC1 (stereo not given) | 88% (inactive)
c1ccc(-c2nc3cc(Cc4ccc5oc(-c6ccccn6)nc5c4)ccc3o2)nc1 | 113% (inactive)
COc1ccc(CNC(=O)c2ccc3nc(CCc4ccccc4)oc3c2)cc1OC | 71% (inactive)
COc1ccc(-c2nnc(SCC(=O)Oc3cc(C)ccc3C)o2)cc1 | 86% (inactive)
CCN(C(=O)CSc1nc2ccccc2n1CC(=O)Nc1cccc(C#N)c1)c1ccccc1 | 124% (inactive)
Cc1cccc(NC(=O)N2CCC(CN3CCc4ccccc4C3)CC2)c1C | -4% (active)
CCc1ccc(NC(=O)N(Cc2c[nH]c3ccccc23)C2CCCCCC2)cc1 | 127% (inactive)
CCOC(=O)c1ccccc1NC(=O)CCc1nc(-c2ccc(C)cc2)no1 | 27% (inactive)
COC(=O)c1c(NC(=O)CCCOc2ccc(C)cc2)sc2c1CCCC2 | 3% (active)
NC(=O)CSc1nsc(SCC(N)=O)n1 | 109% (inactive)
CCOC(=O)c1c(C)[nH]c(C)c1S(=O)(=O)N1CCC(C(=O)NCc2ccc(C)cc2)CC1 | 71% (inactive)
CCn1c(=NC(=O)c2ccc(S(=O)(=O)N3CCCCC3)cc2)sc2cccc(OC)c21 | 68% (inactive)
Cc1ccc(C)c(C(=O)CSc2nc(-c3ccccc3)nc3c2CCCC3)c1 | 6% (active)
CCOc1ccc(-n2c(SCc3ccc(C(=O)OC)o3)nc3c([nH]c4ccccc43)c2=O)cc1 | 82% (inactive)

Structure (SMILES) | survival
CCc1ccccc1N1CC(c2nc3ccccc3n2CC(C)C)CC1=O (stereo not given) | 91% (inactive)
CCOc1ccc(NC(=O)C(CC(C)C)N2Cc3ccccc3C2=O)cc1 (stereo not given) | 134% (inactive)
CCOc1ccc(-c2csc(/C(C#N)=C/c3ccc(Br)cc3)n2)cc1 | 71% (inactive)
Cc1ccc(C(C)C)c(OCC(=O)Nc2ccc(C(=O)OC3CCCCC3)cc2)c1 | 6% (active)
O=C(CN1C(=O)COc2ccc(S(=O)(=O)N3CCOCC3)cc21)N1CCN(c2ccccc2F)CC1 | 100% (inactive)
Cc1ccc(NC(=O)CCC(=O)N2Cc3ccccc3Oc3ncccc32)cc1 | 22% (inactive)
CCOc1cccc2cc(-c3cn4c(n3)sc3cc(C)ccc34)c(=O)oc12 | -6% (active)
O=C(Oc1ccc(Cl)cc1)c1cc(-c2ccc3c(c2)OCCO3)on1 | 108% (inactive)
CC(=O)c1ccc(NC(=O)c2cc3c([nH]c2=O)CC(c2ccccc2)CC3=O)cc1 (stereo not given) | 85% (inactive)
CCOc1ccc(Nc2ncnc3c2cnn3-c2ccc(F)cc2)cc1 | 60% (inactive)
CCc1ccc(CNC(=O)C2CCN(C(=O)c3ccc(-n4c(C)cc5ccccc54)s3)CC2)cc1 | 81% (inactive)
O=C1CCSc2ccc(S(=O)(=O)Nc3cccc(C(F)(F)F)c3)cc2N1 | -4% (active)
COc1cccc(N2CCN(C(=O)CCn3nc(C)c(S(=O)(=O)N4CCCC4)c3C)CC2)c1 | 76% (inactive)
Cc1ccc(Nc2c(-c3ccsc3)nc3c(C)cccn23)cc1 | -3% (active)
C=CCc1ccccc1OCCn1c(C2CC(=O)N(Cc3ccc(F)cc3)C2)nc2ccccc21 (stereo not given) | -16% (active)
O=C(Nc1ccc(Cl)c(C(F)(F)F)c1)C1CCN(S(=O)(=O)c2cccc3nonc23)CC1 | 90% (inactive)
CCC1CCCCN1CCCNC(=O)CN1C(=O)c2cccnc2Oc2ccc(Cl)cc21 (stereo not given) | 65% (inactive)
CCOC(=O)c1ccccc1NC(=O)CCOc1ccccc1 | 6% (active)
CCCSCCCNC(=O)c1cc2n(n1)CCCN(Cc1ccc(C)cc1)C2=O | 113% (inactive)
COc1ccc(-n2c(=O)c3sc4ccccc4c3n(C)c2=O)cc1 | 83% (inactive)
COc1ccc(C(C(=O)NCc2ccccc2)N(Cc2ccco2)C(=O)c2cnccn2)cc1 (stereo not given) | 101% (inactive)
Cc1ccc(CNC(=O)C2CCCCN2S(=O)(=O)c2ccc(F)cc2)cc1 (stereo not given) | 91% (inactive)

Source: PubChem BioAssay AID463173 (ICCB-Longwood Screening Facility, Harvard Medical School, 2010)
